{"source": "PubChem BioAssay AID2284422", "about": "(EPA ToxCast)", "note": "Calls of active or inactive are those of the source. How the source made its calls: active means hit-call score of the fitted dose curve at least 0.9, where 1 is the maximum; inactive means score below 0.9.", "data": [{"experiment": "CCTE_Deisenroth_DEVTOX-GLR_Meso_CellCount: Viability Assessment in CCTE's DevTox GLR-Meso Assay, Deisenroth Lab", "method": "CCTE_Deisenroth_DEVTOX-GLR_Meso assay is a cell-based, multiplex-readout assay that uses RUES2-GLR, a human pluripotent cell line, with measurements taken at 48 hours after chemical dosing in a 384-well microplateCCTE_Deisenroth_DEVTOX-GLR_Meso_CellCount is 1 of 4 assay components calculated from the CCTE_Deisenroth_DEVTOX-GLR_Meso assay and it measures cell count. Using fluorescent nuclei staining, gain-of-signal activity can be used to understand changes in cell viability with fluorescent microscopy. It is designed to make measurements of nuclei counts as a surrogate for cell number, as detected with optical fluorescence microscopy by Perkin Elmer Harmony nuclei detection algorithm. To generalize the intended target to other relatable targets, this assay component is annotated to the cell cycle intended target family, where the subfamily is cytotoxicity.Data from the assay component CCTE_Deisenroth_DEVTOX-GLR_Meso_CellCount was analyzed as 1 assay endpoint. The endpoint the percent change in cell count relative to the 0.2% DMSO control in the CCTE_Deisenroth_DEVTOX-GLR_Meso assay. Furthermore, this assay endpoint can be referred to as a primary readout, because this assay has produced multiple assay endpoints where this one serves as a measure of cytotoxicity.\nAll assay protocols are aligned to the DevTox GLR-Endo assay workflow. Cells are seeded into 384-well microplates for 24 hours prior to initiating differentiation in defined media for a total duration of 48 hours. A total of two chemical exposures are administered in 24-hour intervals during the 48-hour differentiation period. At the assay termination point, cells are fixed and stained with a fluorescent dye demarcating the nucleus. High-content imaging is used to acquire brightfield and fluorescent channel images across 5 fields per well. Cell identification and mean biomarker fluorescence intensities are calculated with image analysis software to determine the total cell counts for viability assessment and the biomarker expression frequency for each lineage-dependent assay. A typical experimental design tests a 10-point concentration series (1 nM - 200 uM) for 28 compounds in single technical replicate. Assay plate controls include non-differentiated pluripotent cells (baseline control), lineage-specific differentiated cells (differentiation control), and DMSO solvent exposed differentiated cells (solvent control). Experiments typically comprise a minimum of four experimental replicates (n=4).", "values": [{"smiles": "CS(=O)(=O)OCCCCOS(C)(=O)=O", "AC50": "57.8 µM (active)"}, {"smiles": "Nc1cccc2c1C(=O)N(C1CCC(=O)NC1=O)C2=O", "note": "(stereo unspecified)", "outcome": "inactive"}, {"smiles": "CC1=C(/C=C/C(C)=C/C=C/C(C)=C\\C(=O)O)C(C)(C)CCC1", "AC50": "18.6 µM (active)"}, {"smiles": "CC/C(=C(/CC)c1ccc(O)cc1)c1ccc(O)cc1", "AC50": "2.86 µM (active)"}, {"smiles": "O=C1NS(=O)(=O)c2ccccc21", "outcome": "inactive"}, {"smiles": "CN(Cc1cnc2nc(N)nc(N)c2n1)c1ccc(C(=O)N[C@@H](CCC(=O)O)C(=O)O)cc1", "outcome": "inactive"}, {"smiles": "CC1(C)S[C@@H]2[C@H](NC(=O)Cc3ccccc3)C(=O)N2[C@H]1C(=O)O", "outcome": "inactive"}, {"smiles": "O=c1[nH]cc(F)c(=O)[nH]1", "AC50": "4.95 µM (active)"}, {"smiles": "CCN(CC)CCNC(=O)c1c(C)[nH]c(/C=C2\\C(=O)Nc3ccc(F)cc32)c1C", "AC50": "1.18 µM (active)"}, {"smiles": "CCCC(CCC)C(=O)O", "outcome": "inactive"}, {"smiles": "Nc1nc2ncc(CNc3ccc(C(=O)N[C@@H](CCC(=O)O)C(=O)O)cc3)nc2c(=O)[nH]1", "outcome": "inactive"}, {"smiles": "CC(=O)Nc1ccc(O)cc1", "outcome": "inactive"}, {"smiles": "CC1=C(/C=C/C(C)=C/C=C/C(C)=C/C(=O)O)C(C)(C)CCC1", "AC50": "18.5 µM (active)"}, {"smiles": "CC(C)(c1ccc(O)cc1)c1ccc(O)cc1", "AC50": "33.5 µM (active)"}, {"smiles": "O=C1NC(=O)C(c2ccccc2)(c2ccccc2)N1", "AC50": "100 µM (active)"}, {"smiles": "O=C1CCC(N2C(=O)c3ccccc3C2=O)C(=O)N1", "note": "(stereo unspecified)", "outcome": "inactive"}]}]}
